Results as given in the supplement of paper PMC7156485.
± gives the standard deviation of the averaged measurements.

How the values were obtained:
Settings in all cases: concentration: 10 µM; 24 h
[1] = system: HCC1569; experiment: cell number relative to DMSO (% of DMSO); higher = more cells (less growth inhibition / toxicity)
Procedure, shortened: (§1)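 HCC1569 and TDF cells (800 per well, 384-well plates, RPMI with 10% FBS) were treated with compounds at 10 µM for 24 h at 37 °C, in triplicate. Cells were fixed in 3.7% formaldehyde and stained with a rabbit anti-H1.0 antibody, an AlexaFluor 647 secondary and DAPI; six fields per well were imaged at ×10. H1.0 nuclear intensity or cell number is expressed as percent of the plate DMSO control, taking the median of replicates. HCC1569 values were smoothed for positional effects.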

[2] = system: TDF; experiment: as above
Procedure, shortened: as §1

[3] = system: TDF; experiment: H1.0 immunofluorescence intensity relative to DMSO (% of DMSO); higher = stronger H1.0 induction, active = 120 or more
Procedure, shortened: as §1

[4] = system: HCC1569; experiment: H1.0 immunofluorescence intensity relative to DMSO (% of DMSO); higher = stronger H1.0 induction, active = 140 or more
Procedure, shortened: as §1
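Wherever H1.0 immunofluorescence intensity relative to DMSO is given: TDF is a line of transformed human dermal fibroblasts of mesenchymal origin.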
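Wherever cell number relative to DMSO is given: TDF denotes transformed human dermal fibroblasts of mesenchymal origin.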

`COc1ccc(-c2cc(=O)c3c(OC)c(OC)c(OC)cc3o2)cc1OC` [Sinensetine] was tested, and the cell number [1] was 101, the cell number [2] was 99.8 and the H1.0 immunofluorescence intensity [3] was 93.9 (inactive). For the same compound, the H1.0 immunofluorescence intensity [4] was 93.6 (inactive).

With `CC(=O)NCCOC(=O)[C@H](Oc1cccc(C(F)(F)F)c1)c1ccc(Cl)cc1` the cell number [1] was 104, the cell number [2] was 100 and the H1.0 immunofluorescence intensity [3] was 95.3 (inactive). The H1.0 immunofluorescence intensity [4] was 104 (inactive).

With `CN(C)c1ccc(O)c2c1CC1CC3C(N(C)C)C(=O)C(C(N)=O)=C(O)C3(O)C(=O)C1=C2O` (stereo unspecified) [Minocycline] the cell number [1] was 107, the cell number [2] was 101 and the H1.0 immunofluorescence intensity [3] was 110 (inactive). For the same compound, the H1.0 immunofluorescence intensity [4] was 88.6 (inactive).

For `CCCCCCCCCCC(=O)O` [Undecanoic acid], the cell number [1] was 104, the cell number [2] was 100 and the H1.0 immunofluorescence intensity [3] was 113 (inactive). For the same compound, the H1.0 immunofluorescence intensity [4] was 103 (inactive).

With `Cl.Cl.NCCc1cnc[nH]1` [Histamine dihydrochloride] the cell number [1] was 99.6, the cell number [2] was 105 and the H1.0 immunofluorescence intensity [3] was 92.1 (inactive). For the same compound, the H1.0 immunofluorescence intensity [4] was 86.6 (inactive).

For `OCc1cc(C(O)CNCCCCCCOCCCCc2ccccc2)ccc1O` (stereo unspecified) [Salmeterol], the cell number [1] was 90.4, the cell number [2] was 100 and the H1.0 immunofluorescence intensity [3] was 110 (inactive). The H1.0 immunofluorescence intensity [4] was 132 (inactive).

In the case of `Cc1ccc([N+](=O)[O-])cc1S(=O)(=O)N(C)N=Cc1cnc2ccc(Br)cn12`, the cell number [1] is reported as 52, the cell number [2] is reported as 11.6 and the H1.0 immunofluorescence intensity [3] is reported as 111 (inactive). The H1.0 immunofluorescence intensity [4] was 104 (inactive).

`Nc1ccc(C(=O)O)c(O)c1` [4-Aminosalicylic acid] gave a cell number [1] of 105 and a cell number [2] of 98.2.

`COc1cc(C)c(C=CC(C)=CC=CC(C)=CC(=O)O)c(C)c1C` [Acitretin] was tested, and the cell number [1] was 98.5, the cell number [2] was 108 and the H1.0 immunofluorescence intensity [3] was 90.1 (inactive). The H1.0 immunofluorescence intensity [4] was 126 (inactive).

`CCSC(N)=Nc1ccc(C(F)(F)F)cc1.Cl` [TFPI hydrochloride] was tested, and the cell number [1] was 79.3, the cell number [2] was 90.8 and the H1.0 immunofluorescence intensity [3] was 99.6 (inactive). The H1.0 immunofluorescence intensity [4] was 132 (inactive).

For `O=C(CCc1ccc(O)cc1)c1c(O)cc(O)cc1O` [Phloretin], the cell number [1] was 97.73 ± 0.41, the cell number [2] was 98.5 ± 17 and the H1.0 immunofluorescence intensity [3] was 96.1 (inactive). The H1.0 immunofluorescence intensity [4] was 107 (inactive).

With `CCCCCCCCC=CCCCCCCCCCCCCC(=O)O` [14(Z)-Tricosenoic acid] the cell number [1] was 100, the cell number [2] was 106 and the H1.0 immunofluorescence intensity [3] was 100 (inactive). For the same compound, the H1.0 immunofluorescence intensity [4] was 101 (inactive).

For `O=C(O)C(O)C(O)C(=O)O.O=C(c1ccc(F)cc1)C1CCN(CCn2c(=O)[nH]c3ccccc3c2=O)CC1` [Ketanserin tartrate], the cell number [1] was 96.9, the cell number [2] was 93.1 and the H1.0 immunofluorescence intensity [3] was 106 (inactive). The H1.0 immunofluorescence intensity [4] was 104 (inactive).

With `Nc1ncnc2c1ncn2C1OC(C(=O)NC2CC2)C(O)C1O` (stereo unspecified) [5'-(N-Cyclopropyl)carboxamidoadenosine] the cell number [1] was 99.6, the cell number [2] was 95.1 and the H1.0 immunofluorescence intensity [3] was 97.8 (inactive). For the same compound, the H1.0 immunofluorescence intensity [4] was 93.6 (inactive).

`CC1=C(C(=O)O)N2C(=O)C(NC(=O)C(N)C3=CCC=CC3)C2SC1` (stereo unspecified) [Cephradine] was tested, and the cell number [1] was 100, the cell number [2] was 115 and the H1.0 immunofluorescence intensity [3] was 93.5 (inactive). For the same compound, the H1.0 immunofluorescence intensity [4] was 88.5 (inactive).

`COC1CC2CCC(C)C(O)(O2)C(=O)C(=O)N2CCCCC2C(=O)OC(C(C)CC2CCC(O)C(OC)C2)CC(=O)C(C)C=C(C)C(O)C(OC)C(=O)C(C)CC(C)C=CC=CC=C1C` (stereo unspecified) [Rapamycin] was tested, and the cell number [1] was 96.2 ± 5.5, the cell number [2] was 92.4 ± 8.9 and the H1.0 immunofluorescence intensity [3] was 86.7 (inactive). The H1.0 immunofluorescence intensity [4] was 108 (inactive).

`O=C(O)CCCCC1CCSS1` (racemic) gave a cell number [1] of 104.

`Cl.Cl.c1ccc2c3c([nH]c2c1)C1C2CCC(C4CCCNC42)N1CC3` (stereo unspecified) was tested, and the cell number [1] was 99.8, the cell number [2] was 100 and the H1.0 immunofluorescence intensity [3] was 97.2 (inactive). For the same compound, the H1.0 immunofluorescence intensity [4] was 101 (inactive).

For `CC12CCC(=O)C=C1CCC1C2C(=O)CC2(C)C1CCC2(O)C(=O)CO` (stereo unspecified) [Cortisone], the cell number [1] was 87.8, the cell number [2] was 82 and the H1.0 immunofluorescence intensity [3] was 106 (inactive). For the same compound, the H1.0 immunofluorescence intensity [4] was 97 (inactive).

For `COC1C(N(C)C(=O)c2ccccc2)CC2OC1(C)n1c3ccccc3c3c4c(c5c6ccccc6n2c5c31)C(=O)NC4` (stereo unspecified) [Staurosporine, N-benzoyl-], the cell number [1] was 66, the cell number [2] was 53.5 and the H1.0 immunofluorescence intensity [3] was 82.4 (inactive). For the same compound, the H1.0 immunofluorescence intensity [4] was 108 (inactive).

`NC(=O)N1c2ccccc2CC(=O)c2ccccc21` [Oxcarbazepine] was tested, and the cell number [1] was 103, the cell number [2] was 108 and the H1.0 immunofluorescence intensity [3] was 93.7 (inactive). The H1.0 immunofluorescence intensity [4] was 110 (inactive).

`CN1CCN(C2=Nc3ccccc3Oc3ccc(Cl)cc32)CC1.O=C(O)CCC(=O)O` [Loxapine succinate] was tested, and the cell number [1] was 101, the cell number [2] was 94.3 and the H1.0 immunofluorescence intensity [3] was 95.8 (inactive). The H1.0 immunofluorescence intensity [4] was 110 (inactive).

`Cn1cnc2c(NCc3ccccc3)nc(NCCO)nc21` [Olomoucine] was tested, and the cell number [1] was 100, the cell number [2] was 121 and the H1.0 immunofluorescence intensity [3] was 98.6 (inactive). For the same compound, the H1.0 immunofluorescence intensity [4] was 94.1 (inactive).

`c1ccc(CNc2nc(NCc3ccccc3)c3ccccc3n2)cc1` [N~2~,N~4~-dibenzyl-2,4-quinazolinediamine] was tested, and the cell number [1] was 33.7, the cell number [2] was 39 and the H1.0 immunofluorescence intensity [3] was 156 (active). The H1.0 immunofluorescence intensity [4] was 88.7 (inactive).
